Measured values: PubChem BioAssay (NCATS)
Results filed as inconclusive are left out. A call without a number means that no potency is given here. Active and inactive are the calls of the source. Calls come from the whole dose curve; as a rule, active = well fitted inhibition curve with a large enough effect; inconclusive = small, poorly fitted or top-dose-only effect; inactive = flat fitted curve, though single readings scatter.

Each compound was assayed against Aldehyde dehydrogenase, mitochondrial (Homo sapiens) (UniProt P05091) (assay: qHTS for Inhibitors of the Aldehyde Dehydrogenase Family (ALDH2) Primary screen (AID 2061308; note: nearly all actives have a fitted effect of over 55% in size)). Details: ALDH2 enzyme inhibition qHTS, 1536-well; series mostly up to 56 µM.
For `COc1ccc(C2=Nn3c(nnc3-c3ccccc3Cl)SC2)cc1O[C@H]1CCOC1`, the Potency was “inactive”.
In the case of `Cc1ccc(S(=O)(=O)Nc2cnccc2C(=O)Nc2ccc(-c3nc4ccccc4[nH]3)cc2)cc1`, the Potency was “inactive”.
`COc1cc(O)c(C(CC(=O)N2CCCCC2)c2ccc3c(c2)OCO3)c(OC)c1` (stereo not given) was tested, and the Potency was “inactive”.
With `S=C(NCCCc1cnc[nH]1)NCCCN(Cc1ccc(Cl)c(Cl)c1)c1ccc(Br)cn1` the Potency was “inactive”.
In the case of `Cc1cc(N[S+](=O)([O-])c2ccc(NC(=O)Cc3ccc(C(F)(F)F)c(F)c3)cc2)no1`, the Potency was “inactive”.
`O=C(OCc1c(-c2ccccc2)no[n+]1[O-])c1ccccc1` was tested, and the Potency was “inactive”.
With `N#Cc1c(-c2ccc3ccccc3c2)no[n+]1[O-]` the Potency was “inactive”.
For `Cc1cc2c(s1)c1cnn(Cc3c(C)cc(F)cc3C)c(=O)c1n2C`, the Potency was “inactive”.
With `O=C(Nc1ccc(Cl)c(Cl)c1)Nc1nnc(N2CCNCC2)s1` the Potency was “inactive”.
For `O=C(O)c1sc2c(c1-c1nc3ccccc3s1)CCNC2`, the Potency was “inactive”.
For `Cc1ccnc(NC(=S)Nc2cccc([S+](=O)([O-])Nc3ccccc3F)c2)c1`, the Potency was “inactive”.
For `O=C(Cc1nc2ccc(Cl)cc2[nH]1)Nc1ccc(S(=O)(=O)Nc2nccs2)cc1`, the Potency was “inactive”.
`CC(C)Oc1ccc(-c2ccc(=O)n(CC(=O)NCCc3ccccc3)n2)cc1` was tested, and the Potency was “inactive”.
In the case of `COc1ccc(C[C@H](N)C(=O)N[C@@H]2[C@H](O)[C@H](n3cnc4c(N(C)C)ncnc43)O[C@@H]2CO)cc1`, the Potency was “inactive”.
In the case of `Cc1cnc(-c2ccccc2C(C)C)nc1NCC1CCN(c2cnccn2)CC1`, the Potency was “inactive”.
For `C=C1C(=O)O[C@@H]2C[C@@]3(C)CCCC(=C)[C@]3(O)C[C@H]12`, the Potency was “inactive”.
`CCCn1c(-c2ccc(F)cc2)nc2c(N(C)CCN(C)C)nc(C)nc21` was tested, and the Potency was “inactive”.
With `CCN(CCc1cn(C)cn1)c1ncnc2ccc(-c3ccc4c(c3)OCO4)cc12` the Potency was “inactive”.
`O=C1NC2=C(C(=O)CCC2)C(c2ccccc2Cl)N1` (stereo not given) was tested, and the Potency was “inactive”.
In the case of `Cc1occc1CNc1ncnc2ccc(-c3ccc4c(c3)OCO4)cc12`, the Potency was “inactive”.
In the case of `C#CCOc1cccc(-c2nnc3n2N=C(c2ccc(OC)c(OCC(C)=O)c2)CS3)c1`, the Potency was “inactive”.
For `COc1cc(OC)cc(N2CCN(C(=S)Nc3cc(C)cc(C)n3)CC2)c1`, the Potency was “inactive”.
In the case of `NC(=O)C1CCN(c2nccc(Cl)n2)CC1`, the Potency was “inactive”.
With `Cc1nc(CCNc2ncnc3ccc(-c4ccc5c(c4)OCO5)cc23)cs1` the Potency was “inactive”.
`Fc1ccc(Nc2nc(-c3ccncc3F)nc3ccccc23)cc1F` was tested, and the Potency was “inactive”.
`Cn1nnnc1Sc1ncnc2scc(-c3cccs3)c12` was tested, and the Potency was “inactive”.
In the case of `O=c1c2ccccc2nc2sc(Nc3cccc(-c4ccncc4)c3)nn12`, the Potency was “inactive”.
For `O=C(CSc1ccccc1)Nc1nnc(COc2ccc(Cl)cc2)s1`, the Potency was “inactive”.
`CC(=O)c1c(C)[nH]c(C(=O)Nc2ccc(OCCCN(C)C)c(S(=O)(=O)Nc3ccc(Br)cc3)c2)c1C` was tested, and the Potency was “inactive”.
With `CCCn1c(-c2ccc(F)cc2)nc2c(NCC3CCCN3CC)nc(C)nc21` (stereo not given) the Potency was “inactive”.
`OCc1ccc(-c2ccc3ncnc(NCc4ncc[nH]4)c3c2)o1` was tested, and the Potency was “inactive”.
`C(=Nc1cccnc1)c1cccs1` was tested, and the Potency was “inactive”.
In the case of `O=C(/C=C/c1ccc(F)cc1)Nc1cccc([S+](=O)([O-])Nc2ccccc2F)c1`, the Potency was “inactive”.
In the case of `Cc1ccc(C(=O)N2CCc3cc(-c4nc(NC(=O)Cc5ccc6c(c5)OCO6)sc4C)ccc32)cc1`, the Potency was “inactive”.
In the case of `Cc1nnc(-c2ccccc2)n1CCCn1ccnc1`, the Potency was “inactive”.
In the case of `O=C(Nc1ncc(Cc2ccc(C(F)(F)F)cc2)s1)c1cnc(-c2ccccc2)[nH]1`, the Potency was “inactive”.
For `O=C(OCC#CCSc1nnc(-c2cccs2)o1)c1ccc(F)cc1`, the Potency was “inactive”.
In the case of `Brc1cnc2nc(SCc3ccccc3)[nH]c2c1`, the Potency was “inactive”.
With `CC(C)(C)OC(=O)Cc1nnc(-c2nc3ccccc3[nH]2)s1` the Potency was “inactive”.
With `N#Cc1nc(-c2cccc3ccccc23)oc1NCC#CCOC(=O)c1cccs1` the Potency was “inactive”.
